This note sets out measurements from ChEMBL document CHEMBL2218924, “A broad activity screen in support of a chemogenomic map for kinase signalling research and drug discovery” (Biochem J, 2013).

In experiment [1] the target is Tyrosine-protein kinase SYK (Homo sapiens) (UniProt P43405). The note with it: at 10 µM.
Experiment [2] has as its target T1, Serine/threonine-protein kinase TAO1 (Homo sapiens) (UniProt Q7L7X3).
T1 sequence (whole entry): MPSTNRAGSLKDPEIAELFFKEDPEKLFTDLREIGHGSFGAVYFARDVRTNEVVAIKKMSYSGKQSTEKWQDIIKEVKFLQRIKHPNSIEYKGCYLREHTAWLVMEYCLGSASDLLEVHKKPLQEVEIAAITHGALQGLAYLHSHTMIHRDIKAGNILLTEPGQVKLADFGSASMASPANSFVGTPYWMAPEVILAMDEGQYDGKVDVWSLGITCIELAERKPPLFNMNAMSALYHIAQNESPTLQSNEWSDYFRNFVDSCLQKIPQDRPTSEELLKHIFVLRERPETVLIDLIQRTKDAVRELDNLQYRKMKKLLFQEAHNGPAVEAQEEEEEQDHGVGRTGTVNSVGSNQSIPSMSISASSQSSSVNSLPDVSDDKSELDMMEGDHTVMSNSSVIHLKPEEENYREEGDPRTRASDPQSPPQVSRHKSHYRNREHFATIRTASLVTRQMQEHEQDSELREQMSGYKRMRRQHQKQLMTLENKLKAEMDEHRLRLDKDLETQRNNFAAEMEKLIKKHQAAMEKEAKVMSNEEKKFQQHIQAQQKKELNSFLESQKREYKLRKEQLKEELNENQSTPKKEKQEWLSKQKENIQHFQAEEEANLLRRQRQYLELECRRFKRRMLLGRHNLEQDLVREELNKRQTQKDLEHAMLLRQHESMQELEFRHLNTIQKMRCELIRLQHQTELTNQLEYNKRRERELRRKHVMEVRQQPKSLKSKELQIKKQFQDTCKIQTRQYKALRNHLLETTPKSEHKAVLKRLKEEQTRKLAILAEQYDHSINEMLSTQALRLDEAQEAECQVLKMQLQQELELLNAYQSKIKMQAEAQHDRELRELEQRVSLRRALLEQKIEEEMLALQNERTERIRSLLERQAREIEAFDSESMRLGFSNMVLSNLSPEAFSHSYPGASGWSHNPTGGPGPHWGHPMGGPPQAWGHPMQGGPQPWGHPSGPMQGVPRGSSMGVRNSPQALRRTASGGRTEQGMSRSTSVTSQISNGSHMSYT
To be noted: at 1 µM.

The target of experiment [3] is T1, Serine/threonine-protein kinase TAO1 (Homo sapiens). The note with it: at 10 µM.
Experiment [4] deals with T2, Serine/threonine-protein kinase TAO2 (Homo sapiens) (UniProt Q9UL54).
T2 sequence (whole entry): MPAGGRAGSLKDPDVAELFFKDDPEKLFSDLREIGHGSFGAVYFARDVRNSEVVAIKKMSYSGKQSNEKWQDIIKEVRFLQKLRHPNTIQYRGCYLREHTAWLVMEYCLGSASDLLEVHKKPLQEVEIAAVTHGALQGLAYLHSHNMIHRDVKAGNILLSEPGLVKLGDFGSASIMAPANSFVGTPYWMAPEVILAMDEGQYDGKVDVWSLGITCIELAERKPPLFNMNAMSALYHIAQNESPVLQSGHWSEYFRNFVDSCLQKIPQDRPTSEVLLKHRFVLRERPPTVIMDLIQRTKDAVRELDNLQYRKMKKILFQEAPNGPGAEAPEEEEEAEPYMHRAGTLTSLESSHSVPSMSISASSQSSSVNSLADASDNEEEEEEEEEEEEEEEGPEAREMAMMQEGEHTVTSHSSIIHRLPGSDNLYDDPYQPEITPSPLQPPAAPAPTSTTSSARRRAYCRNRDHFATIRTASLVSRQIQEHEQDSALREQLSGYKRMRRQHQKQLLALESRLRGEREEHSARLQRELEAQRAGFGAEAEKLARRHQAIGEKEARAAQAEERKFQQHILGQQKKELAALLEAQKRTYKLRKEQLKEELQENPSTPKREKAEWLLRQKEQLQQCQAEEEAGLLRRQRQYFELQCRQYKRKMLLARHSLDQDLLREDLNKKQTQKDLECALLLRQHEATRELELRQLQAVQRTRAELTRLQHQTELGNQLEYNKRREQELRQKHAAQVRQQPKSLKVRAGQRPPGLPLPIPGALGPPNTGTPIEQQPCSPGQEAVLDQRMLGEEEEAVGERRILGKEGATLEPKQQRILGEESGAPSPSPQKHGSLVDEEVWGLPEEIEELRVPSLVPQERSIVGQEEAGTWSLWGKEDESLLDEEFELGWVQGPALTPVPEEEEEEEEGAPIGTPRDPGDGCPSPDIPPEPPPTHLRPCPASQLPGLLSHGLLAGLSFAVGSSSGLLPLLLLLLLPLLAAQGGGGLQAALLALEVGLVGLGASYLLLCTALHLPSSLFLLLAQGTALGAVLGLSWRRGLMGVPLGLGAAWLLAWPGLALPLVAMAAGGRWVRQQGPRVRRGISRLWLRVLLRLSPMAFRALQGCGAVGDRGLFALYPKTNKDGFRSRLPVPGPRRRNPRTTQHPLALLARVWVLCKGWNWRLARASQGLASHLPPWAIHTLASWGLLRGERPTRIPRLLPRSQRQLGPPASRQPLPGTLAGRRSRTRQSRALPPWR
The note with it: at 1 µM.

Experiment [5] addresses T3, Serine/threonine-protein kinase TBK1 (Homo sapiens) (UniProt Q9UHD2).
T3 sequence (whole entry): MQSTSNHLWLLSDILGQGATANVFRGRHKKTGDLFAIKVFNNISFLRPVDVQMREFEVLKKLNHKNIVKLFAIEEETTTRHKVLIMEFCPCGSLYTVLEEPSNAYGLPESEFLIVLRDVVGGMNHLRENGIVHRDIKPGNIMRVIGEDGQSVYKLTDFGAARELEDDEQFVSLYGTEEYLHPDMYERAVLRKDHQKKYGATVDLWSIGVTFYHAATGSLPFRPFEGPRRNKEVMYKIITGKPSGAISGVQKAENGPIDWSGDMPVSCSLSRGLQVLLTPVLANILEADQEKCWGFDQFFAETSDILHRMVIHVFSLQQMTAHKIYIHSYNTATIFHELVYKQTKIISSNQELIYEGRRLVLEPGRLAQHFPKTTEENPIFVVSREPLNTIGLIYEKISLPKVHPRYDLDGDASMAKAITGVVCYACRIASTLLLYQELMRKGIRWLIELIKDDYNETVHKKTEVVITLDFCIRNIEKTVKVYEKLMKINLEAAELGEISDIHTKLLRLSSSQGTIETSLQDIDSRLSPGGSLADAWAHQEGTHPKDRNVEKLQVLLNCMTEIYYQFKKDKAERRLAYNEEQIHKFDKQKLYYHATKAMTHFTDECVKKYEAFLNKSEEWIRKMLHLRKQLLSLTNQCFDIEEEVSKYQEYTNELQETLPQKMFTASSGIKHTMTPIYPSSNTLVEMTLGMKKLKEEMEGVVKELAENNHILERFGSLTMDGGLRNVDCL
The note with it: at 1 µM.

Experiment [6] addresses T3, Serine/threonine-protein kinase TBK1 (Homo sapiens). The note with it: at 10 µM.
In experiment [7] the target is T4, Inhibitor of nuclear factor kappa-B kinase subunit alpha (Homo sapiens) (UniProt O15111).
T4 sequence (whole entry): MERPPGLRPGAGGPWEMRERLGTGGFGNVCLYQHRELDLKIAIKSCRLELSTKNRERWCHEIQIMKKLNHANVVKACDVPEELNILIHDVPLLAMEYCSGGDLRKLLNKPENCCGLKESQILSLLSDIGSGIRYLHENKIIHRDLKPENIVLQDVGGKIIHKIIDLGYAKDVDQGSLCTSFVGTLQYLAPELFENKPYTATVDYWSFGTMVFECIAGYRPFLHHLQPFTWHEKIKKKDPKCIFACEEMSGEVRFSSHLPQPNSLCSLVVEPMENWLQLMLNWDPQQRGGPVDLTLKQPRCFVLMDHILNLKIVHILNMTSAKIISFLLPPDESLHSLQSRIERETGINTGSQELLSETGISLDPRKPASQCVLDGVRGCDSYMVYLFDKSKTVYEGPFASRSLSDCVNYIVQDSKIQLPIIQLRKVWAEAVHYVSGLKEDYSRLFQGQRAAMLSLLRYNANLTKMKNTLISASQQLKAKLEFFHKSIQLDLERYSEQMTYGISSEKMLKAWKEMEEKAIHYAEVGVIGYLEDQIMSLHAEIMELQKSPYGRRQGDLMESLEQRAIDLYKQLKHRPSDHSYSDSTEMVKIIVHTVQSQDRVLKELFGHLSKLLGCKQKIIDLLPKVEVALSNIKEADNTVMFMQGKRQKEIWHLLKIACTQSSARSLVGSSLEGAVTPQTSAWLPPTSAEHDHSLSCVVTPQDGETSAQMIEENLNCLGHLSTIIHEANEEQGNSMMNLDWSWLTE
The note with it: at 1 µM.

Experiment [8] addresses T4, Inhibitor of nuclear factor kappa-B kinase subunit alpha (Homo sapiens). To be noted: at 10 µM.

Broadly, the residual activity is the signal under treatment as a percentage of the control signal. In the case of `O=C1Nc2ccc(Br)cc2/C1=C\c1cc2c([nH]1)CCCC2`, the residual activity in experiment [1] stood at 100%; in experiment [2] it was 104%; in experiment [3], 98%; in experiment [4], 111%; in experiment [5] it was 59%; in experiment [6], 65%. For the same compound, the residual activity was determined as 102% in experiment [7] and 115% in experiment [8].
